Assays:
Assay in all cases: log2 ratio of Biotin-Ahx-Ub-VS probe labelling (fragment/DMSO); higher = less target engagement (more negative = stronger competition), active = hit call of the paper (q ≤ 0.05, log2 ratio ≤ -1)
Conditions in all cases: compound concentration: 200 uM; treatment time: 3 h
USP42 = target: T1, USP42 (UniProt Q9H9J4)
T1 sequence (whole entry): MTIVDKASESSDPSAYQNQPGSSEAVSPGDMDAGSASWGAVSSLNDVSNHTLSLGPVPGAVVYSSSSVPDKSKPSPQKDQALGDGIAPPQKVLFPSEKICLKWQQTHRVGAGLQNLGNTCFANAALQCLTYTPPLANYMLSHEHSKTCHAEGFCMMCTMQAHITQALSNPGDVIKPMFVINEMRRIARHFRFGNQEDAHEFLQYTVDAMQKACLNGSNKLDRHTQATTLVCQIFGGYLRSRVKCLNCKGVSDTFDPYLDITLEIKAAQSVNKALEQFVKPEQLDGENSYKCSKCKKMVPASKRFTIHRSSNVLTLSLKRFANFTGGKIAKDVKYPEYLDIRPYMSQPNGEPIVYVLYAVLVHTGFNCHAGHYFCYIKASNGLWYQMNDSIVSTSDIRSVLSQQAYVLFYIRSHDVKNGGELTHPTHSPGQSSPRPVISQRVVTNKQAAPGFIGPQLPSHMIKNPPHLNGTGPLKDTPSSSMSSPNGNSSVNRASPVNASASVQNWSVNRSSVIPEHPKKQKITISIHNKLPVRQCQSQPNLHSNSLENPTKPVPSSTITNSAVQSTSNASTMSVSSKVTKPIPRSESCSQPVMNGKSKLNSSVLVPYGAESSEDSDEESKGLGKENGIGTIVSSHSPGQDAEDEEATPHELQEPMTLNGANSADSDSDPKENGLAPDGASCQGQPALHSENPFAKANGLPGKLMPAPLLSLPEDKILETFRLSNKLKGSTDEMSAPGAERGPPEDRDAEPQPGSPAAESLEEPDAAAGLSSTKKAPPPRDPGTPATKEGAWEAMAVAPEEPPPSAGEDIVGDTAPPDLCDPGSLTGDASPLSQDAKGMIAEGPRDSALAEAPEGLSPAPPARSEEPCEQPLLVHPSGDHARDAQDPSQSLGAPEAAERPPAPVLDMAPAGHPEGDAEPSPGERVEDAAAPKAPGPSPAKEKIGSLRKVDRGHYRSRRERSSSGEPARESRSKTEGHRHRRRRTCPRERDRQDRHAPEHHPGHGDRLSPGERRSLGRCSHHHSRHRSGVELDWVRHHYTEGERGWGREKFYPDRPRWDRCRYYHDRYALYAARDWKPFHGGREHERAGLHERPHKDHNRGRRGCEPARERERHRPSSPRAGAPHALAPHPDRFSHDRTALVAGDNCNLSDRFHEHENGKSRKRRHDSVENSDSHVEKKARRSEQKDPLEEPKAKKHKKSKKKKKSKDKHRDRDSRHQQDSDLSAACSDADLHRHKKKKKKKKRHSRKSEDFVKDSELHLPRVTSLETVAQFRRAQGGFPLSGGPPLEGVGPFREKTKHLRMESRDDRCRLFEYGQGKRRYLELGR
How it was run: (§1)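 Labelling with Biotin-Ahx-Ub-VS (0.5 µM final, 1 h) followed a 3 h triplicate treatment of HEK293T lysate (495 µg per sample, Tris/CHAPS/IGEPAL buffer with protease inhibitors) with fragment at 200 µM or vehicle. Labelled DUBs were NeutrAvidin-enriched, digested with LysC and trypsin, and run by diaPASEF LC-MS/MS. The values, average log2 fragment/vehicle ratios by unpaired t-test, come from global-median-normalised Spectronaut label-free quantities. Proteins with ≥2 unique peptides were used.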

USP46 = USP46 (UniProt P62068)
Chain of USP46 (P62068 whole entry): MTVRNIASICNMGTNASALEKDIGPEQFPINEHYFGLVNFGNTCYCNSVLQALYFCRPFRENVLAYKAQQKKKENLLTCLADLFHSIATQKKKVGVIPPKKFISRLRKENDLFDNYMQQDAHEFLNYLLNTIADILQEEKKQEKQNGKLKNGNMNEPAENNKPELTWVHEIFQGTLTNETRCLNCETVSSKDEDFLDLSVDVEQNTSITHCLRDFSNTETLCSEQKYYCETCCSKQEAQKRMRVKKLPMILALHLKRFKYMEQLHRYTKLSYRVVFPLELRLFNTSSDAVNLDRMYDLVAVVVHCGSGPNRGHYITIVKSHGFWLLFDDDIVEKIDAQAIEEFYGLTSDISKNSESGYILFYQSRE
How it was run: as §1

USP47 = target: T2, USP47 (UniProt Q96K76)
T2 sequence (whole entry): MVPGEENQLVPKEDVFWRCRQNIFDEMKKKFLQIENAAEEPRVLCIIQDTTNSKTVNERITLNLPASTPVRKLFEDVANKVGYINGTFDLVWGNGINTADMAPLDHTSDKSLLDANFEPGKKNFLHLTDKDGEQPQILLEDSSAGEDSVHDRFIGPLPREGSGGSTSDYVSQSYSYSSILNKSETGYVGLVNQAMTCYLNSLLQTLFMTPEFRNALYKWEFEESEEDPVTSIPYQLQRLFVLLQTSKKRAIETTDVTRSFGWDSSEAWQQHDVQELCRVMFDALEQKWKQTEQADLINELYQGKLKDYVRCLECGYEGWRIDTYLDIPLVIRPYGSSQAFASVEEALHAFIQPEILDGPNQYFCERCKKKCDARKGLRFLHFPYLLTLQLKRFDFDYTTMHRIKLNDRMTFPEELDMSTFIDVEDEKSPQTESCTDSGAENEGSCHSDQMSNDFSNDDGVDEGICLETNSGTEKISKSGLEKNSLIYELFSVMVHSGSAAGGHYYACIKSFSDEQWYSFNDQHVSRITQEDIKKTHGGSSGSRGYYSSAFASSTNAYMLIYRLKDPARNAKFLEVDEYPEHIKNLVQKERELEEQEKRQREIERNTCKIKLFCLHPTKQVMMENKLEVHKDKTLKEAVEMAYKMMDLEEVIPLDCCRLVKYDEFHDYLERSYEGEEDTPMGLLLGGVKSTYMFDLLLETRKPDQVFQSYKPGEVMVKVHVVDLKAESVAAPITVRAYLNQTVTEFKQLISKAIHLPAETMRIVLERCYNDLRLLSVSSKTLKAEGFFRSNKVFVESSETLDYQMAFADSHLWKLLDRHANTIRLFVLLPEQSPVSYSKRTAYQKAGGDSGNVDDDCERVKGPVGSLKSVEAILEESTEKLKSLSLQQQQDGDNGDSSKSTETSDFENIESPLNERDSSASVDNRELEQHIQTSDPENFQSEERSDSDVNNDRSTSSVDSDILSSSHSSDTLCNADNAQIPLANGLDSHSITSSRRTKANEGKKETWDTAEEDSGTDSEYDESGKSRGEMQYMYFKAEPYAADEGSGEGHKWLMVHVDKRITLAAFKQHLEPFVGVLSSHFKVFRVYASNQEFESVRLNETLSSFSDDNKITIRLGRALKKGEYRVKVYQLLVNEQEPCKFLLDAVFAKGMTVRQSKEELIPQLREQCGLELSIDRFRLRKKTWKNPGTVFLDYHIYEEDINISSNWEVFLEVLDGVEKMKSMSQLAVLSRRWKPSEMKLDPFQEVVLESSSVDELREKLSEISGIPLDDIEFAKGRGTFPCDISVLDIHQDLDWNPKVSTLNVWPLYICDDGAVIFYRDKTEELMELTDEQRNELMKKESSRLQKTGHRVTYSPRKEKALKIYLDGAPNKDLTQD
How it was run: as §1

USP48 = target: T3, USP48 (UniProt Q86UV5)
T3 sequence (whole entry): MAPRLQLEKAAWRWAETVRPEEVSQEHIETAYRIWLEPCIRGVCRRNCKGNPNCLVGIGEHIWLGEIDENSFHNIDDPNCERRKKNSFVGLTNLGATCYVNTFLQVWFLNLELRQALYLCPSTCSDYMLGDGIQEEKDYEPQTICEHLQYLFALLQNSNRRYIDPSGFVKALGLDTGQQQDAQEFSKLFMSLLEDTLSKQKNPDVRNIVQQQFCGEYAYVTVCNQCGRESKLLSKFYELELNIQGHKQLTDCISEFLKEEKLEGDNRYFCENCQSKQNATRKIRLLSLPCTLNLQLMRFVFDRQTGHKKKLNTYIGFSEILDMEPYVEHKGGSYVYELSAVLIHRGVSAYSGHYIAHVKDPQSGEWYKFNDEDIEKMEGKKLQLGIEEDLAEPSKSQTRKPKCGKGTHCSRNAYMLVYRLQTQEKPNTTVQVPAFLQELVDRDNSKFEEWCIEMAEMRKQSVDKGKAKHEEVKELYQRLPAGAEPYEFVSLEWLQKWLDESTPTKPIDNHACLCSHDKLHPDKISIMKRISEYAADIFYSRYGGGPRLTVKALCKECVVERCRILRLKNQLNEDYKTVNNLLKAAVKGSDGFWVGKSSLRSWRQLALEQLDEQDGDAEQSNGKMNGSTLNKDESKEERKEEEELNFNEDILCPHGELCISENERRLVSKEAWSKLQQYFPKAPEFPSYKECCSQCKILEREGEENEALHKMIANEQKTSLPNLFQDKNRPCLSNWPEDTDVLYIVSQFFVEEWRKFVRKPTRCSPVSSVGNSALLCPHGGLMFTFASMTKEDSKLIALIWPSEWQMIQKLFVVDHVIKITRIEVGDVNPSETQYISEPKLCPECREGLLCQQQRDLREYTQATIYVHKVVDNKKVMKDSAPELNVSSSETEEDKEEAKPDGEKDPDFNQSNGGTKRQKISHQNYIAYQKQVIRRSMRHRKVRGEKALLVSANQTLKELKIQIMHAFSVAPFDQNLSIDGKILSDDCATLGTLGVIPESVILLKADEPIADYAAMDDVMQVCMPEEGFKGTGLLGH
How it was run: as §1

USP5 = target: T4, USP5 (UniProt P45974)
T4 sequence (whole entry): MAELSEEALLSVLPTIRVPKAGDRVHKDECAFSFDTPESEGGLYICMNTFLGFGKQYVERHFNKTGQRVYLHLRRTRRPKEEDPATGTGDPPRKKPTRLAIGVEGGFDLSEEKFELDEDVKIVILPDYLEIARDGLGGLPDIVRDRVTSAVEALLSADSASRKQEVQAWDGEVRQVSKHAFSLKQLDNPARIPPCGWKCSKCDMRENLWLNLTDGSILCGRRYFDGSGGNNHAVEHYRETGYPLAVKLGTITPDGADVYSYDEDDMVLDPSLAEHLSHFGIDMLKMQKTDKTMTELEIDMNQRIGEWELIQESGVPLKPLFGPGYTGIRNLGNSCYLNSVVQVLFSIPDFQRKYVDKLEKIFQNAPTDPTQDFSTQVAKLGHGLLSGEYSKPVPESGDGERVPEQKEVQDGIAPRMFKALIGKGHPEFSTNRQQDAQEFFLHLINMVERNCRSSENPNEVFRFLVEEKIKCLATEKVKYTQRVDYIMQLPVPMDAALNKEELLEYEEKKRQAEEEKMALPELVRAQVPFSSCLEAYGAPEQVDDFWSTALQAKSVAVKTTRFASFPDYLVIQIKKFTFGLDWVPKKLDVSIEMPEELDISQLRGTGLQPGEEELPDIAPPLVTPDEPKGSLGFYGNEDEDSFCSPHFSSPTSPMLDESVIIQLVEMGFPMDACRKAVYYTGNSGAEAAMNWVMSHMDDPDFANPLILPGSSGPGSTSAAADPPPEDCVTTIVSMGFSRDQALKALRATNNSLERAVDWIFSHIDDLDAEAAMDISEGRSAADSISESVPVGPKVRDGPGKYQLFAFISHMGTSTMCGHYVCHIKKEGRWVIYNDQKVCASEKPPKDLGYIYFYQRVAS
How it was run: as §1

USP54 = USP54 (UniProt Q70EL1)
Chain of USP54 (Q70EL1 whole entry): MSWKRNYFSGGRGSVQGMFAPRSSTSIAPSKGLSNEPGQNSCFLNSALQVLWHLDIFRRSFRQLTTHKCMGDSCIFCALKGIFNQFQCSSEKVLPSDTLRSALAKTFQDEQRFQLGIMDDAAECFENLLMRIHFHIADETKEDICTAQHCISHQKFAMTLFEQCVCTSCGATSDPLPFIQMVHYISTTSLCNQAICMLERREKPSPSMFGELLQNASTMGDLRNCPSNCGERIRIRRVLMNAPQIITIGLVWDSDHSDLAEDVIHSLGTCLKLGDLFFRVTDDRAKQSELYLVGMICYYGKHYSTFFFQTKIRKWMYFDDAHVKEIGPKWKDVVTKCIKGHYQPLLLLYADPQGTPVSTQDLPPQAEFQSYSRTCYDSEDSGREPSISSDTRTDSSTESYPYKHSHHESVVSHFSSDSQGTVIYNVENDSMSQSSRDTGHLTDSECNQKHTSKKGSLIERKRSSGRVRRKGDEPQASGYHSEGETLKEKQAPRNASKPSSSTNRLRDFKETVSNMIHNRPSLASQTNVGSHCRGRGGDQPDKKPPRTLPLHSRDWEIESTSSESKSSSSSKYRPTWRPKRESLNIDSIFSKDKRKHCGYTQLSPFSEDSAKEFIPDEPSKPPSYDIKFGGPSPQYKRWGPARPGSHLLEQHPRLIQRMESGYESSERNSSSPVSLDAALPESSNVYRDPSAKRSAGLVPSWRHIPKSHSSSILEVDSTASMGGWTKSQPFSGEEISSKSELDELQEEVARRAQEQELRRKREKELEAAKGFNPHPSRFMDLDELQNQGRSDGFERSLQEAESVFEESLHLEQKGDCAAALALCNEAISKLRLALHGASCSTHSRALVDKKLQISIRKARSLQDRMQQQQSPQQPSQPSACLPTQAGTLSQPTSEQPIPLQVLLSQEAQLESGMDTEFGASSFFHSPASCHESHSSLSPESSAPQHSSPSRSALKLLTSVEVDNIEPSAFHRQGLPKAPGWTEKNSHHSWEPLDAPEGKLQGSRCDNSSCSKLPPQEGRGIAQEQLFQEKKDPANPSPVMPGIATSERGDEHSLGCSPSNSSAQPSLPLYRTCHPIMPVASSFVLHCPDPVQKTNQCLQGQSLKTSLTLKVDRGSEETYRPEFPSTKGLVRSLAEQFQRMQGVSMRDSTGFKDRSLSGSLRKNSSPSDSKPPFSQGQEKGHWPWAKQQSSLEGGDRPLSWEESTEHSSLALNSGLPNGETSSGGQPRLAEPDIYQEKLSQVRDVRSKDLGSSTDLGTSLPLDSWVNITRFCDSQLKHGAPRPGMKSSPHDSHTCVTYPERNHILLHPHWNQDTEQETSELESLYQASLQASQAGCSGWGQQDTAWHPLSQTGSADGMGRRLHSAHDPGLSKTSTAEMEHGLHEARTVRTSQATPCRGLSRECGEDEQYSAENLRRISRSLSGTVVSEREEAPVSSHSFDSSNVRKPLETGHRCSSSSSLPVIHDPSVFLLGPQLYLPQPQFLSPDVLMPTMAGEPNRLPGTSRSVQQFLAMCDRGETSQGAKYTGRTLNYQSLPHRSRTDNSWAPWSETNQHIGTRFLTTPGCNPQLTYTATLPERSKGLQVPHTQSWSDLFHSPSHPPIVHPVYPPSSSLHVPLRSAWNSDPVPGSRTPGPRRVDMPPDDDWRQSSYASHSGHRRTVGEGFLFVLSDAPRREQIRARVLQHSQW
How it was run: as §1

USP7 = USP7 (UniProt Q93009)
How it was run: as §1

USP8 = target: T5, USP8 (UniProt P40818)
T5 sequence (whole entry): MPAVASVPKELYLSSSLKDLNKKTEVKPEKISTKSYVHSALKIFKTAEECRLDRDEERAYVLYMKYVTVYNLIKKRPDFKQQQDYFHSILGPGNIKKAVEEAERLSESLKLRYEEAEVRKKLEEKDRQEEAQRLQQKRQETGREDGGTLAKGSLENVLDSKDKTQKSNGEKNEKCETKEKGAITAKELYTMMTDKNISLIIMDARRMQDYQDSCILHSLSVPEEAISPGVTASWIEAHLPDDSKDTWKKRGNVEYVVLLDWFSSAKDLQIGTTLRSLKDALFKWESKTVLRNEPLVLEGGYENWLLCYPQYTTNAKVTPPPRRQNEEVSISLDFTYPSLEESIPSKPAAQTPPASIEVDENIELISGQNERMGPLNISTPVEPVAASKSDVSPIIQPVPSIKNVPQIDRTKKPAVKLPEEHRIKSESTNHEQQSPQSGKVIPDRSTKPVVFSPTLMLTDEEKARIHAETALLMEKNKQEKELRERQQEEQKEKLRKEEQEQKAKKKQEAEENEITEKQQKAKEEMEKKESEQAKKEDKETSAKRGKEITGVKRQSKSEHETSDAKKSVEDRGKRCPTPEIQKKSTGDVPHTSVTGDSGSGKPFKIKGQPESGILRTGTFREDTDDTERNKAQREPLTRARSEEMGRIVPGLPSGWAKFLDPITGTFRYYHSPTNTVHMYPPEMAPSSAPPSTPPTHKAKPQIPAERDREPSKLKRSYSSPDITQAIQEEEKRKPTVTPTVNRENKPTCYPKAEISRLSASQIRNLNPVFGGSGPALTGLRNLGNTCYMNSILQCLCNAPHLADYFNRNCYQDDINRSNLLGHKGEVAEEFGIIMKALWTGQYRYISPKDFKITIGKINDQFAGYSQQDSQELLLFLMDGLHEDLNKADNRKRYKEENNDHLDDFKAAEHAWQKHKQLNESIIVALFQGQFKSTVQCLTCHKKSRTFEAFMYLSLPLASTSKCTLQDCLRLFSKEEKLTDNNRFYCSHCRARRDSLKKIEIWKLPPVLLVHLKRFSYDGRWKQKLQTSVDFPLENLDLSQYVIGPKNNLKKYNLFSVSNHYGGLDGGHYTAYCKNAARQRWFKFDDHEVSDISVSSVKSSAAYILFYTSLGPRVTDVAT
How it was run: as §1

USP9X = USP9X (UniProt Q93008)
Chain of USP9X (Q93008 whole entry): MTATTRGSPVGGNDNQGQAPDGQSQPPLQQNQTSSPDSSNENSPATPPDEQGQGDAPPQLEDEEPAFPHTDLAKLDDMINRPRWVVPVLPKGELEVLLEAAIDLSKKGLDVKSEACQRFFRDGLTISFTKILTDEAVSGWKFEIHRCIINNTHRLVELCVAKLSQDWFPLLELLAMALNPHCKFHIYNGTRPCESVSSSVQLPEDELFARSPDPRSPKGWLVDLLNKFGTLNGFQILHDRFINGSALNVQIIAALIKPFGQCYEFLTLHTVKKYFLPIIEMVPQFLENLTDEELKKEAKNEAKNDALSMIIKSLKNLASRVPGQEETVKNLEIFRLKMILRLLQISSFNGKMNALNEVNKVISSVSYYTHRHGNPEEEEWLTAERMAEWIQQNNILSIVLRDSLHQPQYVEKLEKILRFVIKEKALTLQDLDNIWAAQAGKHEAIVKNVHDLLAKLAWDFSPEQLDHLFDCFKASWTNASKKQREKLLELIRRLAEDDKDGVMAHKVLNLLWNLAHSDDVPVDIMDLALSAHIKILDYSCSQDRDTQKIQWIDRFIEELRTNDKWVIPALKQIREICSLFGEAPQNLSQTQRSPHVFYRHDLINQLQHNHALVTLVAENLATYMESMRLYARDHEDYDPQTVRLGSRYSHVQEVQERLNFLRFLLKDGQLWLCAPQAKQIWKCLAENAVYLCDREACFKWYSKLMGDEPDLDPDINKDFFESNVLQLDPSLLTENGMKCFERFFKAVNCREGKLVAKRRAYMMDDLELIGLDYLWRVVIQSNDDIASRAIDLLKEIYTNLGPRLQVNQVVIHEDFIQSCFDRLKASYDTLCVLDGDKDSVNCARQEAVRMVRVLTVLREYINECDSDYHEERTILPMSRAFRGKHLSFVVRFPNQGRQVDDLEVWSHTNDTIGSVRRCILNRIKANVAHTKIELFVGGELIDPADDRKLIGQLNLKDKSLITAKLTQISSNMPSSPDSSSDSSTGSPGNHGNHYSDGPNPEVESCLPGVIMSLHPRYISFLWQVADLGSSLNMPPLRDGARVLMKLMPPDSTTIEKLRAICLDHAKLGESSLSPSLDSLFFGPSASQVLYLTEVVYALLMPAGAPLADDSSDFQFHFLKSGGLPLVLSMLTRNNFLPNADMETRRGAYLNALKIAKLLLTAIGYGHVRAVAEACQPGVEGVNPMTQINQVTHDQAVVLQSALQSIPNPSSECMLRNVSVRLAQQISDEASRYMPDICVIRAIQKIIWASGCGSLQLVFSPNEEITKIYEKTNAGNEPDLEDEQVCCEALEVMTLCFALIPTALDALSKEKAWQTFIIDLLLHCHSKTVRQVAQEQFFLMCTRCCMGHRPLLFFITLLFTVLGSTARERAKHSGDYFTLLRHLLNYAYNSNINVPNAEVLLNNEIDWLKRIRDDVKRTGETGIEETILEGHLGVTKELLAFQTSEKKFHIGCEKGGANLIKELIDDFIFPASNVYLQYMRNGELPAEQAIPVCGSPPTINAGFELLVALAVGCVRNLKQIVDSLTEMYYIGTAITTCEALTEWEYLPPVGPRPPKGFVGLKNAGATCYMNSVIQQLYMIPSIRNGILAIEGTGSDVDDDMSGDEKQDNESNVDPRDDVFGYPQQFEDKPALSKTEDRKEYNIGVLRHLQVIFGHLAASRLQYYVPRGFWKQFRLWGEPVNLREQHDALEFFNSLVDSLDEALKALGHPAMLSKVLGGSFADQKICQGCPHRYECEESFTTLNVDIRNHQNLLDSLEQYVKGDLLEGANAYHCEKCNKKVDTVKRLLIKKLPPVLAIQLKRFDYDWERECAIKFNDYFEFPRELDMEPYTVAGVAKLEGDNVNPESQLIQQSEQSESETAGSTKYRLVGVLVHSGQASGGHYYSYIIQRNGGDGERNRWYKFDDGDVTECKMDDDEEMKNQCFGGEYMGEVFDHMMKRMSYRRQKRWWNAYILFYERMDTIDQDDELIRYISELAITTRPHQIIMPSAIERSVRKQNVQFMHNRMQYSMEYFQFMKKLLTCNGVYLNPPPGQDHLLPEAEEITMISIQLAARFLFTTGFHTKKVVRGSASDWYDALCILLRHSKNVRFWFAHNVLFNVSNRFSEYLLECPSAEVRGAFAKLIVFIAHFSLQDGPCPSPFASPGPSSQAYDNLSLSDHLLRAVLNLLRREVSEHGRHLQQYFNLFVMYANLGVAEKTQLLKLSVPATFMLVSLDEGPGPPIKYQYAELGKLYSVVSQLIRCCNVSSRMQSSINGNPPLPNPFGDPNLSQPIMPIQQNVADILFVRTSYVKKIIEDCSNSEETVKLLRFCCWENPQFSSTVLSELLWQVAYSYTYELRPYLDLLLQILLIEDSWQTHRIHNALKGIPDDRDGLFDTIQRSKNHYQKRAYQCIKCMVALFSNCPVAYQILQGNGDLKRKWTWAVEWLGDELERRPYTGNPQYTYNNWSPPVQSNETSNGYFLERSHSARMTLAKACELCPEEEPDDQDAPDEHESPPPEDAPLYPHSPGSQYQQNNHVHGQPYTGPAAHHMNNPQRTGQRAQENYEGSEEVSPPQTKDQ
How it was run: as §1

UniProt O00487 = target: UniProt O00487
Chain of UniProt O00487 (O00487 whole entry): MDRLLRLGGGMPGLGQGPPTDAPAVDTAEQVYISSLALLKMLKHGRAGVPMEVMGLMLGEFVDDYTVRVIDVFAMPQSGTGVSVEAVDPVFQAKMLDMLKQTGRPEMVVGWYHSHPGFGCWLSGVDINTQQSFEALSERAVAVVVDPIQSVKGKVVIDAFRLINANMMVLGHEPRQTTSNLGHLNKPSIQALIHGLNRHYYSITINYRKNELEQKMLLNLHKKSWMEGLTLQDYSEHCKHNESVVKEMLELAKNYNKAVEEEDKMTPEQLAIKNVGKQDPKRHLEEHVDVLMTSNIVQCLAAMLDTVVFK
How it was run: as §1

Measured: log2 ratio of Biotin-Ahx-Ub-VS probe labelling

Cl.O=C(CCl)N1CCC(Cc2nccs2)C1 (stereo not given)
inactive: USP42 0.34 | USP46 0.105 | USP47 -0.538 | USP48 -0.286 | USP5 0.225 | USP54 0.476 | USP7 -0.334 | USP8 -0.208 | USP9X -0.186 | UniProt O00487 -0.1
